Laboratory results reported in the supplement of paper PMC10849652.
The full data set covers some 7,900 targets. This sample favours those with a hit. About 0.6% of all pairs of compound and target were hits. Values without a mark were called inactive.

What was measured:
Experiment in all cases: log2 fold change, soluble protein after heating vs DMSO (PISA); higher = thermal stabilisation; K562 cells, 10 uM, 30 min; active = over 0.2 and 3.5 SD of the protein, either way, in both replicates (recomputed)
[1] = compound: Cn1cc(-c2ccc3nnc(C(F)(F)c4ccc5ncccc5c4)n3n2)cn1
Procedure, shortened: (§1)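 Soluble protein was quantified by TMTpro 16plex LC-MS/MS after channel sums were equalised. It was obtained as the supernatant after 21,000xg for 90 min from pooled aliquots of K562 cells (2×10^6 cells/mL, 10 μM compound, 30 min) heated for 3 min across 48°C-58°C and extracted in PBS with 0.5% NP-40 at 4°C. Thermal stability values are relative to control samples and come from duplicates. They are given as log2 fold changes.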

tipifarnib = compound: Cn1cncc1[C@@](N)(c1ccc(Cl)cc1)c1ccc2c(c1)c(-c1cccc(Cl)c1)cc(=O)n2C [tipifarnib]
Procedure, shortened: as §1

bafetinib = compound: Cc1ccc(NC(=O)c2ccc(CN3CC[C@H](N(C)C)C3)c(C(F)(F)F)c2)cc1Nc1nccc(-c2cncnc2)n1 [bafetinib]
Procedure, shortened: as §1

[2] = compound: Cc1cccc(CC(=O)N2CCc3c2ccc(-c2cn(C)c4ncnc(N)c24)c3F)n1
Procedure, shortened: as §1

dasatinib = compound: Cc1nc(Nc2ncc(C(=O)Nc3c(C)cccc3Cl)s2)cc(N2CCN(CCO)CC2)n1 [dasatinib]
Procedure, shortened: as §1

[3] = compound: Cn1cc(-c2ccc3c(c2)CCN3C(=O)Cc2cccc(C(F)(F)F)c2)c2c(N)ncnc21
Procedure, shortened: as §1

mubritinib = compound: FC(F)(F)c1ccc(/C=C/c2nc(COc3ccc(CCCCn4ccnn4)cc3)co2)cc1 [mubritinib]
Procedure, shortened: as §1

[4] = compound: NC(=O)c1cnc(N[C@@H]2CCCC[C@@H]2N)nc1Nc1cccc(-n2nccn2)c1
Procedure, shortened: as §1

[5] = compound: NC1(c2ccc(-c3nc4ccn5c(=O)[nH]nc5c4cc3-c3ccccc3)cc2)CCC1
Procedure, shortened: as §1

vorinostat = compound: O=C(CCCCCCC(=O)Nc1ccccc1)NO [vorinostat]
Procedure, shortened: as §1

silmitasertib = compound: O=C(O)c1ccc2c(c1)nc(Nc1cccc(Cl)c1)c1ccncc12 [silmitasertib]
Procedure, shortened: as §1

[6] = compound: O=C1NC(=O)C(c2cnc3ccccn23)=C1c1cn2c3c(cc(F)cc13)CN(C(=O)N1CCCCC1)CC2
Procedure, shortened: as §1

nilotinib = compound: Cc1cn(-c2cc(NC(=O)c3ccc(C)c(Nc4nccc(-c5cccnc5)n4)c3)cc(C(F)(F)F)c2)cn1 [nilotinib]
Procedure, shortened: as §1

[7] = compound: Cc1nc(Nc2n[nH]c3c2CN(C(=O)N[C@H](CN(C)C)c2ccccc2)C3(C)C)c2sccc2n1
Procedure, shortened: as §1

[8] = compound: Cc1ncc(-c2ccnc(Nc3ccc(S(C)(=O)=O)cc3)n2)n1C(C)C
Procedure, shortened: as §1

[9] = compound: NC(=O)Nc1cc(-c2cccc(F)c2)sc1C(=O)N[C@H]1CCCNC1
Procedure, shortened: as §1

[10] = compound: NCC(=O)Nc1ccc(-n2nc(C(F)(F)F)cc2-c2ccc3c(ccc4ccccc43)c2)cc1
Procedure, shortened: as §1

entinostat = compound: Nc1ccccc1NC(=O)c1ccc(CNC(=O)OCc2cccnc2)cc1 [entinostat]
Procedure, shortened: as §1

citarinostat = compound: O=C(CCCCCCNC(=O)c1cnc(N(c2ccccc2)c2ccccc2Cl)nc1)NO [citarinostat]
Procedure, shortened: as §1

[11] = compound: c1cc(OCCN2CCCCC2)cc(-c2n[nH]c3ccc(-c4nnc[nH]4)cc23)c1
Procedure, shortened: as §1

UniProt Q9BVC4, sequence (Q9BVC4 whole entry, looked up): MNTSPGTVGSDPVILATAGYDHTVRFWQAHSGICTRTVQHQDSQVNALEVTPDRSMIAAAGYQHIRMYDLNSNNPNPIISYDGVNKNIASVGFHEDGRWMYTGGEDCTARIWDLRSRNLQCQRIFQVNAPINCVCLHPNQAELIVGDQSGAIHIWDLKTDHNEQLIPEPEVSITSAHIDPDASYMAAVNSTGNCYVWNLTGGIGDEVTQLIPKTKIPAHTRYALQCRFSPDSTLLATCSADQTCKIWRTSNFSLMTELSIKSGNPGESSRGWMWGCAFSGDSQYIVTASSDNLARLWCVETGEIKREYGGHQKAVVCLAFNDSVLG
UniProt P40692, sequence (P40692 whole entry, looked up): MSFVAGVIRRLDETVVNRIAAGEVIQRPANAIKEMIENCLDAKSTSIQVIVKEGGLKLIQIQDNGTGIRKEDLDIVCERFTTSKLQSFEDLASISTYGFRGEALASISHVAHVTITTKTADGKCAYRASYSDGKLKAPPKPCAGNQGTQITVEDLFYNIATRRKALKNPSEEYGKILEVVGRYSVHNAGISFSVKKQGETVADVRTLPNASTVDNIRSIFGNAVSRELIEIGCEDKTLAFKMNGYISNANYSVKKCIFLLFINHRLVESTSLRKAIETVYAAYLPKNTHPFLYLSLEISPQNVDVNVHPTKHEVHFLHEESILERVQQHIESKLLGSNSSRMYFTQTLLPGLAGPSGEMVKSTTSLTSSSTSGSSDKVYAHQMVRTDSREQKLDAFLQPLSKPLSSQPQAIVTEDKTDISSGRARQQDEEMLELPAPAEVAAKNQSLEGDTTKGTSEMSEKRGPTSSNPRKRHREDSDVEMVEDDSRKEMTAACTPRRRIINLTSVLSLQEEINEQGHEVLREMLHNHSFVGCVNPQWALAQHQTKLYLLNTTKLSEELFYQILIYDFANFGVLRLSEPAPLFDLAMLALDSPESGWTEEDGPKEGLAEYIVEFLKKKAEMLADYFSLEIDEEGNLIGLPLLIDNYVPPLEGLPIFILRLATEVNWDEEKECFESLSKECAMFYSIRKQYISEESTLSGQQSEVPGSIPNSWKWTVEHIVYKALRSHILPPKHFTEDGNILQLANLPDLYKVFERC
UniProt Q8WUY8, sequence (Q8WUY8 whole entry, looked up): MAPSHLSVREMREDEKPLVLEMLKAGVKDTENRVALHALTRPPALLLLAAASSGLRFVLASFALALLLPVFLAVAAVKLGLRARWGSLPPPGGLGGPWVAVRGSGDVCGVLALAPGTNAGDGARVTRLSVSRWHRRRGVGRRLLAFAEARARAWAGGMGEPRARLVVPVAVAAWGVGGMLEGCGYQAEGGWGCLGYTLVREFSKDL
UniProt B2RBV5, sequence (B2RBV5 whole entry, looked up): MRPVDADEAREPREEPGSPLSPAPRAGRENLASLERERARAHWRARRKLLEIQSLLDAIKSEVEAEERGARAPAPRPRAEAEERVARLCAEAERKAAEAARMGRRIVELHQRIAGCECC
UniProt Q92686, sequence (Q92686 whole entry, looked up): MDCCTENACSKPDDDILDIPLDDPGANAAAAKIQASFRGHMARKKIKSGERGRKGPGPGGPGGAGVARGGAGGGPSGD
UniProt Q9Y5B8, sequence (Q9Y5B8 whole entry, looked up): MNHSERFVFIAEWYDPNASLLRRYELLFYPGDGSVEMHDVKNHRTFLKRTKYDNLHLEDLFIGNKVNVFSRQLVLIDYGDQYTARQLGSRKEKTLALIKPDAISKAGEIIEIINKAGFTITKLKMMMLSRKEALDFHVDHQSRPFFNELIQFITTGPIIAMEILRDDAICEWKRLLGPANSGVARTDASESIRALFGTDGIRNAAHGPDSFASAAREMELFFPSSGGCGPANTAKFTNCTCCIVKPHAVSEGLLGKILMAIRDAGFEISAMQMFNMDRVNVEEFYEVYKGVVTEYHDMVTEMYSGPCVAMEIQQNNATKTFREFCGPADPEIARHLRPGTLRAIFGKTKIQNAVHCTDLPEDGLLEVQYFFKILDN
UniProt P03886, sequence (P03886 whole entry, looked up): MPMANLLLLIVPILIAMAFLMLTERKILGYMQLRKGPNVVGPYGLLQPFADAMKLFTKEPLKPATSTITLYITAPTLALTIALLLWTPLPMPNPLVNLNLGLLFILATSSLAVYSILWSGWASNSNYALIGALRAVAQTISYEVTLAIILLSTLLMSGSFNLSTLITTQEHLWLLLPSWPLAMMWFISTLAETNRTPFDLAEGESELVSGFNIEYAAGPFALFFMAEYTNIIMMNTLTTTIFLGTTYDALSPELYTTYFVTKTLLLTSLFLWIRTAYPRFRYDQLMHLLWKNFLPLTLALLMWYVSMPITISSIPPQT
UniProt O75030, sequence (O75030 whole entry, looked up): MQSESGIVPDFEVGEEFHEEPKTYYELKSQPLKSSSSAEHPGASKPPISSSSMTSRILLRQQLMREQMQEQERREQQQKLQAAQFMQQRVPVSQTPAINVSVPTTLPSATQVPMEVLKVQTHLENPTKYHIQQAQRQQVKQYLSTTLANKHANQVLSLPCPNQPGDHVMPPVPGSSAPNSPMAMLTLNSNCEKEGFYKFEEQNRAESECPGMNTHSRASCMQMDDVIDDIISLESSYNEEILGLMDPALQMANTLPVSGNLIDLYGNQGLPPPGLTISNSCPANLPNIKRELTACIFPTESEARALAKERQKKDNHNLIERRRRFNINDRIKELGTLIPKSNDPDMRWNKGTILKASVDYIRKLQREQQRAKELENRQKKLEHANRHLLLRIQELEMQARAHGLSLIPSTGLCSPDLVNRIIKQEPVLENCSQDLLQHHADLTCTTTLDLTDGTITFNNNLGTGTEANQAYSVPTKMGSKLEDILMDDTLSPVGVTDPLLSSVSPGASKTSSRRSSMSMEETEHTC
UniProt Q9UBD5, sequence (Q9UBD5 whole entry, looked up): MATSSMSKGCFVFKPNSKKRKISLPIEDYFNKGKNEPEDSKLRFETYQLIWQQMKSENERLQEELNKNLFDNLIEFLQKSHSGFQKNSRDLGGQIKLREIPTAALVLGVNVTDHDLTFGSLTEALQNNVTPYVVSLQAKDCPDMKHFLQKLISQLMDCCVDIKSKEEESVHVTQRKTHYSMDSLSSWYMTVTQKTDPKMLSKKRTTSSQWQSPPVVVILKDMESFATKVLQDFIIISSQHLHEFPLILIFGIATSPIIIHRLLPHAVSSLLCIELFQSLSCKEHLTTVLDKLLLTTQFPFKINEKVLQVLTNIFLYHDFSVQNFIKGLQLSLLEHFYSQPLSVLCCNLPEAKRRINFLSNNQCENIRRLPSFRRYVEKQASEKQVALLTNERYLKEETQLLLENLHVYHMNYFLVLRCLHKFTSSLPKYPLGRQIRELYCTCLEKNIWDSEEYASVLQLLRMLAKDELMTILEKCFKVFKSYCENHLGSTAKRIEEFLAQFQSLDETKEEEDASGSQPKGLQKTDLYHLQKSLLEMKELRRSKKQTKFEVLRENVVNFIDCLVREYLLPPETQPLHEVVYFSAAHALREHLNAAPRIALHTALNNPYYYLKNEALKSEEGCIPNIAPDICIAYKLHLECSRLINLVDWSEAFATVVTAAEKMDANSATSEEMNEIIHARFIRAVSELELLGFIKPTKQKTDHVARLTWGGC
UniProt P84157, sequence (P84157 whole entry, looked up): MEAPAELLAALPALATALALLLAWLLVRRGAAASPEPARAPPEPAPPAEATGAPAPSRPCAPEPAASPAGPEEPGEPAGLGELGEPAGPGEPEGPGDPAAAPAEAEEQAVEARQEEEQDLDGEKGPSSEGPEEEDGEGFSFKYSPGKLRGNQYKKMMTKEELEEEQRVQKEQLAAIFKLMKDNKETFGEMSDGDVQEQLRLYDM
UniProt Q8N7B6, sequence (Q8N7B6 whole entry, looked up): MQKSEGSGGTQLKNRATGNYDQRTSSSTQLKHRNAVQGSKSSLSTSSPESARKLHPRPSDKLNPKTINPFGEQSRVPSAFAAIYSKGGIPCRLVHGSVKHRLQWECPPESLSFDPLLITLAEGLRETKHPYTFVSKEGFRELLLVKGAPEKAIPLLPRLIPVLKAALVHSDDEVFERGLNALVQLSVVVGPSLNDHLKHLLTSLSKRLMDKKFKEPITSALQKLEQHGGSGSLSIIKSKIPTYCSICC
UniProt Q14978, sequence (Q14978 whole entry, looked up): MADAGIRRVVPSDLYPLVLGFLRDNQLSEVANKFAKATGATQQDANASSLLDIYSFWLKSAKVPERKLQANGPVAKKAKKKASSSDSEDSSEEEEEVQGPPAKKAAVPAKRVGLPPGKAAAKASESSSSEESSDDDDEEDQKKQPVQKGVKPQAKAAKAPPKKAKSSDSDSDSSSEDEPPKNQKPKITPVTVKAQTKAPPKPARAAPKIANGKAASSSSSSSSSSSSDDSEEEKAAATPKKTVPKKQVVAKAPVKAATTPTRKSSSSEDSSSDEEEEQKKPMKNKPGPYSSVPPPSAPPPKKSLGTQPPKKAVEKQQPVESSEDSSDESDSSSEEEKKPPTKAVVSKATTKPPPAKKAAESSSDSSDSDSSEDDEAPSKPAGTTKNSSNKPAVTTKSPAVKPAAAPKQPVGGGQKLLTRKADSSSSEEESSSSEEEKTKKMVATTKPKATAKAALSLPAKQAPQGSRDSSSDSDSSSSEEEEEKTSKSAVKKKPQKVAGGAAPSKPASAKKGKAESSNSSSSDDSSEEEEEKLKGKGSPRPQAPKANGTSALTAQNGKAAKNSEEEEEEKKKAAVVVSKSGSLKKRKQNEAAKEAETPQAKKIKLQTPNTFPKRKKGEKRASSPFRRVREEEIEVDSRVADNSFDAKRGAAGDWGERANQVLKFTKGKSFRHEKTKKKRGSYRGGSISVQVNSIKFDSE

| Target | log2 fold change [1] | log2 fold change (tipifarnib) | log2 fold change (bafetinib) | log2 fold change [2] | log2 fold change (dasatinib) | log2 fold change [3] | log2 fold change (mubritinib) | log2 fold change [4] | log2 fold change [5] | log2 fold change (vorinostat) | log2 fold change (silmitasertib) | log2 fold change [6] | log2 fold change (nilotinib) | log2 fold change [7] | log2 fold change [8] | log2 fold change [9] | log2 fold change [10] | log2 fold change (entinostat) | log2 fold change (citarinostat) | log2 fold change [11] |
| --- | --- | --- | --- | --- | --- | --- | --- | --- | --- | --- | --- | --- | --- | --- | --- | --- | --- | --- | --- | --- |
| MXRA7 isoform 3 (UniProt P84157) | -0.078 | 0.011 | – | – | – | – | – | – | – | – | – | – | – | – | – | – | – | – | – | – |
| MLH1 (UniProt P40692) | – | 0.047 | -0.063 | 0.035 | -0.212 | 0.005 | -0.073 | 0.058 | -0.102 | -0.042 | -0.017 | -0.098 | – | – | – | – | – | – | – | – |
| MT-ND1 (UniProt P03886) | -0.036 | 0.633 (active) | -0.199 | – | -0.149 | 0.066 | 0.114 | 0.244 | -0.004 | – | 0.039 | 0.1 | 0.102 | -0.079 | -0.061 | 0.166 | 0.289 | -0.051 | 0.05 | -0.075 |
| MLST8 (UniProt Q9BVC4) | – | -0.109 | 0.005 | – | -0.152 | 0.028 | 0.1 | -0.201 | -0.182 | – | 0.105 | -0.03 | -0.125 | 0.085 | -0.059 | 0.064 | -0.082 | 0.127 | 0.043 | -0.025 |
| NRGN (UniProt Q92686) | 0.074 | -0.055 | -0.199 | -0.581 | – | – | – | 0.144 | – | -0.231 | – | -0.215 | 0.004 | -0.199 | -0.088 | – | – | – | – | – |
| NOLC1 isoform 3 (UniProt Q14978) | – | – | – | – | – | -0.015 | – | – | – | – | – | – | – | – | – | – | – | – | – | – |
| PACRGL (UniProt Q8N7B6) | – | – | – | – | – | – | – | – | – | – | – | – | – | – | – | 0.055 | – | -0.116 | – | – |
| MRPS26 (UniProt Q9BYN8) | 0.135 | -0.142 | 0.275 | -0.003 | -0.031 | 0.007 | 0.088 | -0.022 | -0.088 | 0.171 | -0.044 | -0.039 | – | – | – | -0.067 | 0.092 | 0.022 | -0.04 | 0 |
| NME7 (UniProt Q9Y5B8) | 0.009 | -0.001 | -0.14 | 0.071 | -0.245 | -0.044 | -0.279 | -0.13 | -0.184 | 0.145 | 0.071 | 0.05 | – | – | – | 0.159 | 0.057 | 0.159 | 0.03 | 0.186 |
| NAT14 (UniProt Q8WUY8) | -0.209 | 0.054 | -0.071 | – | -0.066 | -0.06 | 0.118 | -0.135 | -0.108 | – | 0 | -0.037 | 0.003 | -0.052 | 0 | 0.038 | -0.33 | -0.033 | 0.04 | -0.108 |
| NA (UniProt J3KR12) | -0.112 | – | 0.338 | – | – | – | 0.16 | – | -0.292 | – | -0.108 | 0.427 | 0.208 | -0.221 | -0.196 | – | – | – | – | – |
| NA (UniProt B2RBV5) | – | 0.075 | -0.005 | -0.084 | – | – | 0.04 | – | -0.055 | 0.045 | 0.056 | -0.001 | -0.433 | 0.828 (active) | -0.195 | 0.06 | – | 0.029 | 0.12 | -0.014 |
| ORC3 (UniProt Q9UBD5) | – | – | – | – | – | – | – | 0.067 | – | – | – | – | – | – | – | – | – | – | 0.032 | -0.195 |
| MITF (UniProt O75030) | – | – | – | 0.001 | – | – | 0.084 | 0.021 | -0.11 | 0.2 | 0.071 | – | -0.071 | -0.07 | -0.047 | -0.023 | 0.302 | -0.048 | 0.083 | -0.022 |
